Screening results deposited in PubChem by several laboratories.
Shown are actives, neighbours in structure and some others; about 2.4% of the full set was active somewhere.
PABP FP inh: PABP-poly(A) binding inhibition. actives 1% (n = 290,000). P11940. PABP-poly(A) RNA binding, fluorescence polarization. calls only at 35 µM;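 further: calls also rest on retests at 20 µM and on dose response follow-up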
Target sequence (P11940 whole entry, looked up): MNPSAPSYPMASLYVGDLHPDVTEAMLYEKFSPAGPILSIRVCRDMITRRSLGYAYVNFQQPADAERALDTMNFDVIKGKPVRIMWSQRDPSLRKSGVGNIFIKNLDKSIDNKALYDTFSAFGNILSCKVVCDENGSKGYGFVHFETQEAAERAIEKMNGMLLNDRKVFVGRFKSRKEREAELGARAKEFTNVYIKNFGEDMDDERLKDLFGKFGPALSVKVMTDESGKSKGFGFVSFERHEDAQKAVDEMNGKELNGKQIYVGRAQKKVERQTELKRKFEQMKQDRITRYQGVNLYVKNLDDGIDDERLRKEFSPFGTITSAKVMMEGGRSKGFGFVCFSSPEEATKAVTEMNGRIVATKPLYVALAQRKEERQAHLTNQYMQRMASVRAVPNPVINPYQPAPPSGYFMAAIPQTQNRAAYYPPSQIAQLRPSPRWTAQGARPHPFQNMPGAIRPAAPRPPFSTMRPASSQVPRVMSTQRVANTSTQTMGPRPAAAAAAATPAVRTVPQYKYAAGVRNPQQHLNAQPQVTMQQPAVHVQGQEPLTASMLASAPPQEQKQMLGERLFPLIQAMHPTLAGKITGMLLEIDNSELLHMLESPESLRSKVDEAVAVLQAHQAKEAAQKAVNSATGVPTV
PABP1 MLLE inh: blocks PAM2 peptide binding to the PABP1 MLLE domain; GST-MLLE / FITC-PAM2 fluorescence polarization; inhibition, % at 20 µM; actives 0.36% (n = 360,000); in the data active means inhibition above about 35%, passing the limit was not always enough;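 further: plate controls were DMSO wells with GST-MLLE for no effect and wells lacking GST-MLLE protein for full effect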
HMGR II inh: E. faecalis class II HMG-CoA reductase inhibition | inhibition, % at 10 µM | actives 0.41% (n = 190,000) | purified E. faecalis HMGR, NADPH absorbance 340 nm kinetic | AID 1066;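 active means inhibition above a set limit, the median over all tested compounds plus 3 SD, cut at about 9.5% in these data; inconclusive means no clear call, values can overlap the other calls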;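 further: enzyme runs in reverse so mevalonate oxidation gives rising NADPH absorbance; 0% = complete reaction with DMSO and 100% = background rate lacking mevalonate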
PHOSPHO1 block: PHOSPHO1 (human) inhibition; Q8TCT1; recombinant PHOSPHO1, absorbance phosphatase assay; actives 1.1% (n = 290,000); inhibition, % at 13.3 µM; in the data active means inhibition above about 60%
eIF4H inh: inhibitors of RNA binding by human eIF4H; inhibition, % at 35 µM; eIF4H fluorescence polarization binding assay; actives 0.94% (n = 290,000); AID 2012; Q15056;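 further: calls also rest on retests at 20 µM and on dose response follow-up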
* hit, by the source's call. Unless noted, how the calls were made is not given here.

Results for O=C(NCc1n[nH]c(=S)n1-c1ccccc1)c1cccs1 ?
PABP FP inh: inactive; PABP1 MLLE inh: 10; HMGR II inh: 12*; PHOSPHO1 block: -96; eIF4H inh: 4

Results for COc1cc(OC)cc(C(=O)N2CCN(S(=O)(=O)c3ccc(Cl)s3)CC2)c1 ?
PABP1 MLLE inh: 8

How did CC(=O)NC(=S)c1c(N)n(Cc2ccccc2)c(=O)n(C)c1=O do in these assays?
PABP FP inh: inactive; HMGR II inh: 0; PHOSPHO1 block: -42; eIF4H inh: -11

Results for Cc1ccccc1NC(=O)Cn1nnc(C(=O)NCc2ccco2)c1N ?
PABP FP inh: inactive; PABP1 MLLE inh: -3; HMGR II inh: 13*; PHOSPHO1 block: 27; eIF4H inh: -1

What do the screens show for `CN(C)C(=O)c1ccc(NC(=O)c2cc(-c3ccco3)nc3ccccc23)cc1`?
PABP FP inh: active; PABP1 MLLE inh: 2; PHOSPHO1 block: -1; eIF4H inh: 77*

Results for COC(=O)C(C(=O)OC)=C(/C=C/N(C)C)N(C)C ?
PABP FP inh: inactive; PABP1 MLLE inh: 2; HMGR II inh: -2; PHOSPHO1 block: -37; eIF4H inh: -3

How did Cc1ccccc1Nc1nc(CSc2nnnn2-c2ccccc2)cs1 do in these assays?
PABP FP inh: inactive; PABP1 MLLE inh: -26; HMGR II inh: -2; PHOSPHO1 block: 95*; eIF4H inh: 7

How did COCc1ccc(C(=O)NC2CCCc3c2cnn3-c2cc(C)cc(C)c2)s1 (configuration not stated) do in these assays?
PABP FP inh: inactive; PABP1 MLLE inh: -2; PHOSPHO1 block: 31; eIF4H inh: -4

Results for O=C(CCCN1C(=O)CCC1=O)Nc1ccccc1F ?
PABP FP inh: inactive; PABP1 MLLE inh: 34*; HMGR II inh: -4; PHOSPHO1 block: 20; eIF4H inh: 8

How did CCc1ccc(/C=N/n2c(COc3ccccc3)n[nH]c2=S)cc1 do in these assays?
PABP FP inh: inactive; PABP1 MLLE inh: -65; PHOSPHO1 block: 28; eIF4H inh: 3

Results for CN(C)S(=O)(=O)c1ccc(Cl)c(NC(=O)COC(=O)/C=C/c2ccco2)c1 ?
PABP FP inh: active; PABP1 MLLE inh: -28; HMGR II inh: -1; PHOSPHO1 block: 28; eIF4H inh: 10

What do the screens show for `Cc1nc2cc(NC(=O)N3CCN(c4ccccn4)CC3)ccc2o1`?
PABP FP inh: inactive; PABP1 MLLE inh: -1; HMGR II inh: -10; PHOSPHO1 block: -17; eIF4H inh: -6

What do the screens show for `CC(C)c1ccc(C(=O)NC(=S)Nc2ccc3[nH]c(=O)[nH]c3c2)cc1`?
PABP FP inh: inactive; PABP1 MLLE inh: 37; PHOSPHO1 block: 19; eIF4H inh: 5

Results for O=C(CSc1ccccc1C(=O)O)NC1CCCCCC1 ?
PABP FP inh: inactive; PABP1 MLLE inh: 79*; PHOSPHO1 block: -29; eIF4H inh: 3

What do the screens show for `COc1ccc(-c2csc(C)n2)cc1`?
PABP FP inh: inactive; PABP1 MLLE inh: 15; HMGR II inh: 9.8*; PHOSPHO1 block: -1; eIF4H inh: 2

What do the screens show for `COc1ccc(-c2ccc(SCC(=O)NCc3ccco3)nn2)cc1OC`?
PABP FP inh: inactive; PABP1 MLLE inh: 23; HMGR II inh: -4; PHOSPHO1 block: 0; eIF4H inh: 2

Results for CC(=O)N(C)c1ccc(NC(=O)/C=C/c2ccccc2Cl)cc1 ?
PABP FP inh: inactive; PABP1 MLLE inh: -1; HMGR II inh: 4; PHOSPHO1 block: 95*; eIF4H inh: -2

Results for CC1(C)Cc2c(C#N)c(N3CCN(C(=O)c4ccco4)CC3)nc(-c3ccco3)c2CS1 ?
PABP FP inh: inactive; PABP1 MLLE inh: -4; HMGR II inh: -9; PHOSPHO1 block: -3; eIF4H inh: inconclusive

Results for CCOC(=O)[C@H]1[C@H]2COc3ccc(Cl)cc3[C@@H]2N2C(=O)CN(C)C(=O)[C@@]12C ?
PABP1 MLLE inh: 2

Results for CN(Cc1ccc(F)cc1)S(=O)(=O)c1nnc(NC(=O)c2ccccc2Br)s1 ?
PABP FP inh: inactive; PABP1 MLLE inh: -1; PHOSPHO1 block: 7; eIF4H inh: -11

What do the screens show for `Cc1ccc(C2C3=C(CCCC3=O)Nc3[nH]c(=S)[nH]c(=O)c32)cc1` (configuration not stated)?
PABP FP inh: inactive; PABP1 MLLE inh: 27; HMGR II inh: -6; PHOSPHO1 block: 102*; eIF4H inh: -7

What do the screens show for `COc1ccc(NCc2nnc(SCC(=O)c3ccc(OC)cc3)o2)cc1`?
PABP FP inh: inactive; PABP1 MLLE inh: 13; HMGR II inh: 3; PHOSPHO1 block: 57; eIF4H inh: -4

How did Cc1cc(C)nc(NC(=O)c2ccc(COc3ccccc3Cl)cc2)c1 do in these assays?
PABP FP inh: inactive; PABP1 MLLE inh: -6; HMGR II inh: 0; PHOSPHO1 block: 8; eIF4H inh: -8

What do the screens show for `FC(F)Sc1ccc(N=C2NN=C(c3ccc4c(c3)OCCO4)CS2)cc1`?
PABP FP inh: inactive; PABP1 MLLE inh: -91; HMGR II inh: -4; PHOSPHO1 block: 64*; eIF4H inh: -2

What do the screens show for `CCCn1c(C)nc2c(c1=O)c1nc3ccccc3nc1n2-c1ccccc1`?
PABP1 MLLE inh: 10

How did Nc1cccc(C(=O)N/N=C/c2ccsc2)c1 do in these assays?
PABP FP inh: active; PABP1 MLLE inh: 10; HMGR II inh: 1; PHOSPHO1 block: 2; eIF4H inh: 84*

What do the screens show for `CCOC(=O)c1sc(NC(=O)CSc2nc(C)cc(C)n2)c(C#N)c1C`?
PABP FP inh: inactive; PABP1 MLLE inh: -2; HMGR II inh: -5; PHOSPHO1 block: 11; eIF4H inh: -7

Results for CCc1nccn1CCC(=O)N1CCc2c([nH]c3ccccc23)C1CC(C)C (configuration not stated) ?
PABP FP inh: inactive; PABP1 MLLE inh: 4; PHOSPHO1 block: 32; eIF4H inh: -3

Results for COc1ccc(CC(=O)OCn2nnc3ccccc3c2=O)cc1OC ?
PABP FP inh: active; PABP1 MLLE inh: 10; PHOSPHO1 block: 27; eIF4H inh: 92*

How did CC(C)OC(=O)c1c2nc3ccccc3nc2n2c1[nH]c(=O)c1ccccc12 do in these assays?
PABP FP inh: active; HMGR II inh: -2; PHOSPHO1 block: 6; eIF4H inh: 53*

What do the screens show for `Cc1cc(C)c2c(N)c(C(=O)NC3CCCC3)sc2n1`?
PABP FP inh: active; PABP1 MLLE inh: 16; HMGR II inh: 0; PHOSPHO1 block: -32; eIF4H inh: active

How did Cc1cccc(CSc2ccc(-c3ccco3)nn2)c1 do in these assays?
PABP FP inh: active; PABP1 MLLE inh: 17; HMGR II inh: 2; PHOSPHO1 block: -1; eIF4H inh: 52*

How did CCn1c2ccccc2c2cc(NC(=O)CSc3nnc(-c4ccc(OC)c(OC)c4)n3N)ccc21 do in these assays?
PABP FP inh: inactive; PABP1 MLLE inh: -18; HMGR II inh: -15; PHOSPHO1 block: 45; eIF4H inh: -4
